A selection: hits, their analogues and other compounds. The true share with any hit is near 2.3%.
Tau ThT inhib – blocks human tau fibril formation measured by thioflavin T | Potency, µM (doses to about 57.4 µM), inactives show at the highest dose activity, negative = inhibition, usual class: inhibitors | recombinant tau K18 P301L, heparin-induced fibrillization, ThT fluorescence | P10636 | 270,000 compounds, 2.1% hits; also: potency is read from the fitted curve at half-maximal effect; nearly all actives have a fitted effect of over 55% in size
Target sequence (P10636 561-689 P618L limits assumed): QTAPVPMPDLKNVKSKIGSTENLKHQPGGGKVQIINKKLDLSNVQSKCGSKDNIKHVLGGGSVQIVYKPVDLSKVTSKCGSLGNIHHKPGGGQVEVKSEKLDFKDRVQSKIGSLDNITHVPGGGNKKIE
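In this qHTS, human K18 P301L tau is incubated with compound and heparin for 6 hr at 37 C, and Thioflavin T fluorescence then reports fibril load.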
FBPA coupling cs – coupling enzyme interference in Giardia aldolase counter-screen; coupling enzyme system counterscreen, AmpLite Red fluorescence; activity change, negative = inhibition, % at 58.2 µM, hits read low; 290,000 compounds, 0.67% hits; in the data active = activity change below about -30%
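Activity here indicates interference with the coupling reaction, not aldolase inhibition. Compounds at 57.5 uM final met coupling enzymes for 10 min at RT; substrate and AmpLite Red detection followed, with a 525/598 nm fluorescence read after 20 min.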
Tau FP inhib – blocks human tau fibril formation measured by polarization; P10636; K18 P301L tau heparin fibrillization, Alexa594 FP, 6 h; Potency, µM (series often up to 57.7 µM), for inactives: top-dose activity, negative = inhibition, hits mostly inhibitors; 280,000 compounds, 0.39% hits; AID 1468; also: potency is read from the fitted curve at half-maximal effect; nearly all actives have a fitted effect of over 55% in size
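K18 P301L tau (15 uM unlabeled/0.24 uM Alexa 594-labeled, final) + compound + heparin 20 uM final; 100 mM NaOAc pH 7; 6 hr 37 C; ThT 30 uM final added, 1 hr RT; FP ex 555/em 632 nm.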
USP1 inh – USP1/UAF1 (human) deubiquitinase inhibition | recombinant USP1/UAF1, Ub-Rhodamine cleavage fluorescence | Potency, µM (doses to about 57.1 µM), inactives show at the top dose activity change, negative = inhibition, hits mostly inhibitors | 390,000 compounds, 0.23% hits | O94782 | AID 743255; also: potency is read from the fitted curve at half-maximal effect; nearly all actives have a fitted effect of over 60% in size
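High-throughput fluorogenic screen: 1nM USP1/UAF1 complex, Ub-Rho substrate 150nM final, 50mM HEPES pH 7.8 with 0.5mM EDTA, 0.1 mg/ml BSA, 1mM TCEP and 0.01% Tween-20.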
Tau fluor cs – counter-screen for tau fibril formation inhibitors; AID 1463; 280,000 compounds, 0.93% hits; Potency, µM (series often up to 57.7 µM), without a hit: at the highest dose activity change, negative = decrease; tau K18 P301L Alexa594 fluorescence, heparin fibrillization; also: potency is read from the fitted curve at half-maximal effect; nearly all actives have a fitted effect of over 55% in size
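Human tau K18 P301L (15 uM unlabeled, 0.24 uM Alexa 594-labeled) in 100 mM sodium acetate pH 7 with 20 uM heparin, 6 hr at 37 C. ThT 30 uM added, 1 hr ambient; Alexa 594 FP and total fluorescence read at 555/632 nm.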
Active calls of the source: *; ? = inconclusive; · = no result shown; [ ] = dose if it differs, or a comment. Unless noted, calls follow the shape of the dose curve; as a rule, active = well fitted curve in the direction sought with a large enough effect; inconclusive = small, poorly fitted or top-dose-only effect, or another doubt; inactive = no such curve, though single readings can be large; an effect the other way counts as inactive or inconclusive. % is scaled to controls: 0 for no effect and ±100 for the full control effect.

SMILES | Tau ThT inhib | FBPA coupling cs | Tau FP inhib | USP1 inh | Tau fluor cs
CCOC(=O)c1c(C)[nH]c(C)c1S(=O)(=O)N1CCC(C(=O)N2CCN(c3ccc(Cl)cc3)CC2)CC1 | -6% | · | ? | -26% | -24%
C(=NN1CCCCCC1)c1c[nH]c2ccccc12 | · | · | · | -4% | ·
C=CCN1C(=O)NC(=O)/C(=C/c2cc3c4c(c2)CCCN4CCC3)C1=O | 18µM* | -8 | ? | -24% | -29%
CC[n+]1c(/C=C/C=C/c2ccc(N(C)C)cc2)sc2ccccc21 | 1.1µM* | -8 | 6.3µM* | -26% | 10µM*[quencher]
CC[n+]1c(/C=C/N(C)c2ccccc2)sc2ccc(Cl)cc21 | ? | 1 | 5% | 0% | ?
CCOP(=S)(OCC)Oc1ccc(Cl)cc1Cl | · | 3 | · | · | ·
Brc1ccccc1 | -1% | 3 | 4% | 20% | 2%
CCOC(=O)c1ccc(N2C(=O)CC(N3CC=C(c4ccc(F)cc4)CC3)C2=O)cc1 (stereo unspecified) | ? | -16 | 1% | -18% | -4%
CCn1c(O)c(C=Nc2ccc(N3CCOCC3)cc2)c(=O)n(CC)c1=S | ? | 0 | -10% | 18µM* | -22%
O=c1[nH]c2sccc2c2ccccc12 | · | -5 | · | · | ·
CN1CCN(c2ccc([N+](=O)[O-])c(NCC3CCCO3)c2)CC1 (stereo unspecified) | 3% | -31* | 8% | -6% | 1%
CCCOC(=O)c1cc2c(cn1)[nH]c1ccccc12 | ? | · | -17% | · | ?
Nc1ccc2ccc3cccc[n+]3c2c1 | · | -7 | · | 28µM* | ·
CC[C@@H]1/C=C/C=C/C[C@H](C)[C@@H](O)[C@](C)(O)C(=O)[C@H](C)[C@@H](O)[C@H](C)C(=O)[C@H](C)[C@@H](O)[C@H](C)/C=C/C(=O)O[C@H]2[C@@H](C)[C@@H](CC1)O[C@@]1(CC[C@@H](C)[C@@H](C[C@H](C)O)O1)[C@@H]2C | ? | · | -7% | · | -16%
C/C(=N\NP(=S)(c1ccccc1)c1ccccc1)c1ccc(O)cc1O | ? | -5 | -3% | -20% | 32µM*[quencher]
CCOC(=O)c1ncc2[nH]c3ccc(OCc4ccccc4)cc3c2c1COC | ? | 0 | -16% | · | 4µM*[quencher]
N#Cc1ccc(CN2CC3(CCNCC3)C2)cc1 | · | 1 | · | · | ·
Nc1c(C(=O)Nc2ccc(Cl)c(C(F)(F)F)c2)sc2nc3c(cc12)N1CCC3CC1 | ? | · | ? | -36% | 5µM*[quencher]
CN1Cc2c(c(C#N)c(N)n(C)c2=S)CC1(C)C | ? | -28 | -6% | 28µM* | -19%
CCC(=O)Oc1ccc2c(c1)CCC1C2CC[C@]2(C)C(OC(=O)CC)CCC12 (stereo partly specified) | ? | -10 | 9% | · | -18%
CC1C(=O)OC2C1CC[C@@]1(C)C=CC(=O)[C@@]3(C)O[C@@]213 (stereo partly specified) | -8% | 4 | -3% | · | -5%
Cc1cccc(N2C(=O)CSC23C(=O)N(CC(=O)Nc2cccc(Cl)c2)c2ccccc23)c1 (stereo unspecified) | 11% | · | 25µM* | -21% | ?
O=C(O)CCC(CP(=O)(O)O)C(=O)O (stereo unspecified) | · | 1 | · | · | ·
O=C1NC(=O)C(=Cc2ccc(N3CCN(C(=O)c4ccccc4)CC3)c([N+](=O)[O-])c2)C(=O)N1 | 11µM* | 5 | -13% | 1% | -15%
COP(=S)(OC)Oc1ccc([N+](=O)[O-])c(C)c1 | · | 0 | · | · | ·
SMILES | Tau ThT inhib | FBPA coupling cs | Tau FP inhib | USP1 inh | Tau fluor cs
COc1ccc(Nc2nc(N)nc(CSc3nc4ccccc4s3)n2)cc1 | ? | · | -1% | -29% | 16µM*[quencher]
CCOC(=O)C1CCCN(c2ccc([N+](=O)[O-])c3nonc23)C1 (stereo unspecified) | ? | -4 | ? | 25µM* | -7%
CC(C)[C@@]1(NC(=O)[C@@H]2C[C@@H]3c4cccc5[nH]cc(c45)C[C@H]3N(C)C2)O[C@@]2(O)[C@@H]3CCCN3C(=O)[C@H](Cc3ccccc3)N2C1=O | ? | -28 | ? | -25% | 2.8µM*[quencher]
CC(C)C[C@H]1C(=O)N2CCC[C@H]2[C@]2(O)O[C@](NC(=O)[C@@H]3C=C4c5cccc6[nH]c(Br)c(c56)CC4N(C)C3)(C(C)C)C(=O)N12 (stereo partly specified) | ? | -21 | 0% | -27% | ?
CCN(CC)c1ccc(C=C2C(=O)N(C)C(=S)N(C)C2=O)o1 | 10µM* | 1 | -12% | -15% | -1%
O=c1[nH]c(=S)[nH]c(O)c1N=Nc1ccc(S(=O)(=O)N2CCc3ccccc32)cc1 | 5µM* | 0 | 9% | -12% | ?
Cc1cccc(N2C(=O)NC(=O)/C(=C\c3cnc(-c4ccccc4)nc3)C2=O)c1 | 5% | 17 | 4% | -24% | 2%
COc1cc(NC(=O)c2cc3cc4ccc(C)cc4nc3o2)cc(OC)c1OC | ? | · | -10% | -15% | -16%
Cc1ccc(N2C(=O)NC(=O)/C(=C/c3cnc(-c4ccccc4)nc3)C2=O)cc1C | 16µM* | 7 | ? | -7% | -23%
NCCc1c[nH]c2ccccc12 | -6% | 0 | 3% | 10% | -7%
C[C@@H]1O[C@H](O[C@@H]2C[C@@H](O)[C@]3(CO)[C@H]4[C@H](O)C[C@]5(C)[C@@H](C6=CC(=O)OC6)CC[C@@]5(O)[C@@H]4CC[C@]3(O)C2)[C@@H](O)[C@H](O)[C@H]1O | -2% | 3 | -6% | · | -7%
O=c1[nH]sc2cc(F)ccc12 | 11µM* | 3 | 28µM* | 2% | -25%
COc1ccccc1N1C(=O)NC(=O)/C(=C/c2ccc([N+](=O)[O-])s2)C1=O | · | -13 | 32µM* | 32µM* | ?
CC(C)[C@@]1(NC(=O)[C@@H]2C=C3c4cccc5[nH]cc(c45)C[C@H]3N(C)C2)O[C@@]2(O)[C@@H]3CCCN3C(=O)[C@H](Cc3ccccc3)N2C1=O | 13µM* | -40* | ? | · | ?
CCOc1ccc(N(C(C)C(=O)Nc2cc(Cl)ccc2OC)S(C)(=O)=O)cc1 (stereo unspecified) | ? | · | -12% | ? | ?
Nc1c(C(=O)NCCCc2ccccc2)c2nc3ccccc3nc2n1Cc1cccs1 | -14% | -51* | ? | ? | ?
